Measured values as given in PubChem BioAssay (NCI).
This is part of a sample that, as a whole, favours compounds with a hit. Of some 83,000 tested, about 20% had one in any assay.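 Testing used 96-well plates and a 48-hour single-concentration exposure. Example: -40 means 40% of the starting cells died.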 Values without a mark were called inactive. Calls of active or inactive are those of the source. The calls were made as follows: active = growth percent below 10; inactive = the rest.

test system: NCI-H522 lung; test: NCI-60 one-dose screen, 48 h (100 = growth as untreated, 0 = no growth, -100 = all killed); conditions: 10 µM unless noted

Point of comparison: `Cc1ccc(NC(=O)c2sc3nc(C)c(Br)c(C)c3c2N)cc1`, growth 71.9%. Against it:
- O=C(Nc1ccccc1)Nc1ncnc2c1ncn2-c1ccc(Cl)cc1 — higher, 85.4%
- CC(C)c1ccc(C(=O)Nc2nc3ccc(O)c(CN(C)C)c3s2)cc1 — higher, 79.4%
- Cc1ccc(Nn2c(SCC(=O)Nc3nc(-c4ccccc4)cs3)nc(C)c2C)cc1 — lower, 49.7%
- CCN1C(=S)N(c2ccccc2)C2C1NN=c1s/c(=C3\C(=O)N(C(C)C)c4ccccc43)c(=O)n12 (stereo not drawn) — higher, 78.6%
- CSc1nc2ccccc2cc1/C=[N+](\[O-])c1ccccc1 — higher, 82.4%
- CN1CCN(c2cc(Nc3cc(C4CC4)[nH]n3)nc(Nc3ccc(CC(=O)NCc4cccc(F)c4)cc3)n2)CC1 — lower, 61.2%
- Cn1cc(-c2csc(-c3cn(C(=O)OC(C)(C)C)c4ccc(Br)cc34)n2)c2ccnc(Cl)c21 — lower, 66.7%
- CSc1oc(C)nc1[P+](c1ccccc1)(c1ccccc1)c1ccccc1 — lower, 56.5%
- O=S(=O)(c1ccccc1)n1cc2c(c1)-c1nc(Nc3ncccn3)sc1CC2 — lower, 55.3%
- COc1ccc(-c2cc(-c3ccc(Cl)cc3)c(C#N)c(=O)n2Cc2ccc(C(=O)Nc3ccccc3N)cc2)cc1 — lower, 53.9%
- O=C(CN1CCCCC1)Nc1nc(-c2cc3ccccc3oc2=O)cs1 — higher, 93.6%
- CC(=O)Oc1ccc(/C(=C(\C)c2ccc(Cl)cc2)c2ccc(OCCN3CCCCC3)cc2)cc1 — lower, 21.2%
- N#Cc1nc(-c2ccccc2)oc1S(=O)(=O)N1CCN(c2ccccc2)CC1 — lower, 58.6%
- O=C(/C=C/c1cn(-c2ccccc2)nc1-c1ccc(Cl)cc1)c1ccc(F)cc1 — higher, 87.1%
- CCOC(=O)c1c(NC(=O)c2cccc(C(F)(F)F)c2)sc2c(CN(C)C)c(O)ccc12 — the same, 71.9%
- N#Cc1c(-c2ccccc2)cc(-c2ccc(Nc3nc(Nc4ccc(Cl)cc4)nc(Nc4ccc(Cl)cc4)n3)cc2)nc1N — higher, 80.7%
- CCOC(=O)c1ccc2c(c1)nc(-c1ccccc1)n2C1CCCCC1 — higher, 73.6%
- CC(=O)N1N=C(c2ccc(C(F)(F)F)c(F)c2)CC1c1[nH]c(C)c(C(=O)NCC(F)(F)F)c1C (stereo not drawn) — higher, 94.8%
- O=C(CN1C(=O)S/C(=C\c2ccccc2)C1=O)Nc1ncc(Cc2ccccc2Cl)s1 — higher, 81%
- COc1cc(OCc2cccc(Br)c2C)cc(OC)c1C=O — lower, 62%
- Clc1cccc(Nc2ncnc3ccc(-c4cnc5[nH]ccc5c4)cc23)c1 — lower, 33.9%
- COc1cc2ncnc(Nc3ccc(F)c(Cl)c3)c2cc1OCC(=O)N1CCN(c2ccccc2)CC1 — higher, 79.9%
- O=C1Nc2ccccc2/C1=C/c1nc2ccccc2c(=O)[nH]1 — higher, 94.1%
- CNc1nnc2n(-c3ccccc3)c(=O)c3cnn(-c4ccccc4)c3n12 — lower, 41.8%

In the case of `N#CC(C#N)N=Nc1ccc(Br)cc1`, the growth was 7.59% (active).
`C=CCN=c1sc2c(n1NC(=O)c1cc3ccc1CCc1ccc(cc1)CC3)C(=O)c1ccccc1C2=O` was tested, and the growth was -20.2% (active).
In the case of `C=C1C(=O)O[C@H]2[C@H]1CC/C(Cn1cc(-c3ccccc3)nn1)=C\CC[C@@]1(C)O[C@@H]21`, the growth was -62% (active).
In the case of `Cc1[nH]c(C(=O)Nc2ccccc2OC2CCNCC2)c(Cl)c1Cl`, the growth was -24.7% (active).
For `Oc1ccc(Cl)cc1/C=N\NC(=S)N/N=C/c1cc(Cl)ccc1O`, the growth was -7.22% (active).
In the case of `COC12C=C/C(=C(/C(=O)OCc3ccncn3)C(=O)CCCCCCCCC3(OC)C=C/C(=C(/C(=O)OCc4ccncn4)C(=O)CCCCCCCC1)O3)O2`, the growth was -13.1% (active).
For `COc1ccc2c(c1)N(CCO)C1=C(C(=O)OC1)C2c1cccc(F)c1` (stereo not drawn), the growth was 6.05% (active).
For `O=C(N(c1ccccc1)c1ccccc1)n1cc(I)c2nc(Cl)nc(Cl)c21`, the growth was 3.35% (active).
In the case of `O=C(CN1C(=O)S/C(=C\C(Cl)=C\c2ccccc2)C1=O)NCCc1ccc(O)cc1`, the growth was -6.49% (active).
In the case of `O=C(/C=C/c1cccs1)Nc1ncc(Cc2ccccc2F)s1`, the growth was 6.23% (active).
For `O=S(=O)(Nc1cc(Cl)ccc1Cl)c1ccc(-c2cnc(C3CC3)o2)cc1`, the growth was 0.738% (active).
`COc1cc(NS(=O)(=O)c2ccc(-c3cnc(C4CC4)o3)cc2)ccc1F` was tested, and the growth was 0.251% (active).
`COC1=CC(c2ccc[nH]2)=N/C1=C\c1[nH]c(C)c(CC(=O)OCc2ccccc2)c1CCC(=O)OCc1ccccc1` was tested, and the growth was -48.5% (active).
`C=C1C(=O)O[C@H]2[C@H]1CC/C(COC(=O)c1cc3ccccc3s1)=C\CC[C@@]1(C)O[C@@H]21` was tested, and the growth was -70.1% (active).

test system: A549/ATCC NSCLC; test: as above; conditions: 10 µM unless noted

Point of comparison: `CSc1nc2ccccc2cc1/C=[N+](\[O-])c1ccccc1`, growth 97.6%. Against it:
- O=C(Nc1ccccc1)Nc1ncnc2c1ncn2-c1ccc(Cl)cc1 — lower, 83.7%
- CC(C)c1ccc(C(=O)Nc2nc3ccc(O)c(CN(C)C)c3s2)cc1 — lower, 80.6%
- Cc1ccc(Nn2c(SCC(=O)Nc3nc(-c4ccccc4)cs3)nc(C)c2C)cc1 — lower, 46.3%
- N#CC(C#N)N=Nc1ccc(Br)cc1 — lower, 83.5%
- CCN1C(=S)N(c2ccccc2)C2C1NN=c1s/c(=C3\C(=O)N(C(C)C)c4ccccc43)c(=O)n12 (stereo not drawn) — lower, 57.8%
- CN1CCN(c2cc(Nc3cc(C4CC4)[nH]n3)nc(Nc3ccc(CC(=O)NCc4cccc(F)c4)cc3)n2)CC1 — lower, 24.3%
- C=CCN=c1sc2c(n1NC(=O)c1cc3ccc1CCc1ccc(cc1)CC3)C(=O)c1ccccc1C2=O — lower, 23.3%
- Cn1cc(-c2csc(-c3cn(C(=O)OC(C)(C)C)c4ccc(Br)cc34)n2)c2ccnc(Cl)c21 — lower, 70.3%
- CSc1oc(C)nc1[P+](c1ccccc1)(c1ccccc1)c1ccccc1 — lower, 61.8%
- C=C1C(=O)O[C@H]2[C@H]1CC/C(Cn1cc(-c3ccccc3)nn1)=C\CC[C@@]1(C)O[C@@H]21 — lower, 33.8%
- O=S(=O)(c1ccccc1)n1cc2c(c1)-c1nc(Nc3ncccn3)sc1CC2 — lower, 35.2%
- Cc1[nH]c(C(=O)Nc2ccccc2OC2CCNCC2)c(Cl)c1Cl — lower, 27.3%
- COc1ccc(-c2cc(-c3ccc(Cl)cc3)c(C#N)c(=O)n2Cc2ccc(C(=O)Nc3ccccc3N)cc2)cc1 — higher, 109%
- O=C(CN1CCCCC1)Nc1nc(-c2cc3ccccc3oc2=O)cs1 — higher, 102%
- Oc1ccc(Cl)cc1/C=N\NC(=S)N/N=C/c1cc(Cl)ccc1O — lower, 37.4%
- COc1ccc2c(c1)N(CCO)C1=C(C(=O)OC1)C2c1cccc(F)c1 (stereo not drawn) — lower, 16.1%
- CC(=O)Oc1ccc(/C(=C(\C)c2ccc(Cl)cc2)c2ccc(OCCN3CCCCC3)cc2)cc1 — lower, 31.7%
- O=C(N(c1ccccc1)c1ccccc1)n1cc(I)c2nc(Cl)nc(Cl)c21 — lower, 60.2%
- N#Cc1nc(-c2ccccc2)oc1S(=O)(=O)N1CCN(c2ccccc2)CC1 — higher, 99.9%
- Cc1ccc(NC(=O)c2sc3nc(C)c(Br)c(C)c3c2N)cc1 — lower, 67.7%
- O=C(CN1C(=O)S/C(=C\C(Cl)=C\c2ccccc2)C1=O)NCCc1ccc(O)cc1 — lower, 48.8%
- O=C(/C=C/c1cn(-c2ccccc2)nc1-c1ccc(Cl)cc1)c1ccc(F)cc1 — lower, 79.7%
- CCOC(=O)c1c(NC(=O)c2cccc(C(F)(F)F)c2)sc2c(CN(C)C)c(O)ccc12 — lower, 60.8%
- N#Cc1c(-c2ccccc2)cc(-c2ccc(Nc3nc(Nc4ccc(Cl)cc4)nc(Nc4ccc(Cl)cc4)n3)cc2)nc1N — lower, 28.8%
- O=C(/C=C/c1cccs1)Nc1ncc(Cc2ccccc2F)s1 — lower, 29%
- O=S(=O)(Nc1cc(Cl)ccc1Cl)c1ccc(-c2cnc(C3CC3)o2)cc1 — lower, 45.2%
- CCOC(=O)c1ccc2c(c1)nc(-c1ccccc1)n2C1CCCCC1 — lower, 68.3%
- CC(=O)N1N=C(c2ccc(C(F)(F)F)c(F)c2)CC1c1[nH]c(C)c(C(=O)NCC(F)(F)F)c1C (stereo not drawn) — lower, 55.8%
- O=C(CN1C(=O)S/C(=C\c2ccccc2)C1=O)Nc1ncc(Cc2ccccc2Cl)s1 — higher, 98.6%
- COc1cc(OCc2cccc(Br)c2C)cc(OC)c1C=O — lower, 76.5%
- COc1cc(NS(=O)(=O)c2ccc(-c3cnc(C4CC4)o3)cc2)ccc1F — lower, 34.4%
- Clc1cccc(Nc2ncnc3ccc(-c4cnc5[nH]ccc5c4)cc23)c1 — lower, 50.1%
- COc1cc2ncnc(Nc3ccc(F)c(Cl)c3)c2cc1OCC(=O)N1CCN(c2ccccc2)CC1 — lower, 82.9%
- O=C1Nc2ccccc2/C1=C/c1nc2ccccc2c(=O)[nH]1 — higher, 100%
- CNc1nnc2n(-c3ccccc3)c(=O)c3cnn(-c4ccccc4)c3n12 — lower, 64.4%

With `COC12C=C/C(=C(/C(=O)OCc3ccncn3)C(=O)CCCCCCCCC3(OC)C=C/C(=C(/C(=O)OCc4ccncn4)C(=O)CCCCCCCC1)O3)O2` the growth was 6.41% (active).
For `COC1=CC(c2ccc[nH]2)=N/C1=C\c1[nH]c(C)c(CC(=O)OCc2ccccc2)c1CCC(=O)OCc1ccccc1`, the growth was 5.29% (active).
With `C=C1C(=O)O[C@H]2[C@H]1CC/C(COC(=O)c1cc3ccccc3s1)=C\CC[C@@]1(C)O[C@@H]21` the growth was -51.1% (active).
